The campaign covered roughly 5,500 compounds. About 2,000 (36%) were called active. Roughly 18% stayed inconclusive and do not appear here. No stated cut-off is given here; in the data, active means normalized growth mostly below about 0.91 (no sharp cut-off); inconclusive means no clear call, values can overlap the other calls; inactive means mostly above about 0.92. The list shows a part of the results.
Assay: chemical genetic growth profiling, strain panel (AID 1159580);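 further: tested at 20 µM; growth read once vehicle control cultures reached saturation at 30 °C; 1 = growth at the plate median or of vehicle wells; lower values mean less growth of the strain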
Conditions: S. cerevisiae deletion strains, growth OD
[1] = locus YHR030C, strain SLT2, hits give low values
[2] = locus YHR079C, strain IRE1, hits give low values
[3] = locus YJL095W, strain BCK1, hits give low values
[4] = locus YJR066W, strain TOR1, hits give low values
[5] = locus YLR113W, strain HOG1, hits give low values
[6] = locus YNL183C, strain NPR1, hits give low values
[7] = locus YOR231W, strain MKK1, hits give low values
[8] = locus YPL256C, strain CLN2, hits give low values

Measured: normalized growth

CO/N=C(/C(=O)NC1C(=O)N2C(C(=O)OCOC(=O)C(C)(C)C)=C(/C=C\c3scnc3C)CSC12)c1csc(N)n1 (centres undefined)
inactive: locus YAL021C, strain ccr4, hits give low values 0.974 | locus YAL026C, strain drs2, hits give low values 1.01 | locus YAL030W, strain snc1, hits give low values 0.992 | locus YBL061C, strain skt5, hits give low values 1 | locus YBR009C, strain hhf1, hits give low values 0.98 | locus YBR023C, strain chs3, hits give low values 1 | locus YBR171W, strain sec66, hits give low values 1 | locus YBR231C, strain swc5, hits give low values 0.965 | locus YBR279W, strain paf1, hits give low values 1 | locus YCL011C, strain gbp2, hits give low values 1 | locus YCL016C, strain dcc1, hits give low values 1 | locus YCL069W, strain vba3, hits give low values 0.999 | locus YCR088W, strain abp1, hits give low values 0.999 | locus YDL005C, strain med2, hits give low values 0.999 | locus YDL040C, strain nat1, hits give low values 1 | locus YDR001C, strain nth1, hits give low values 1.01 | locus YDR069C, strain doa4, hits give low values 1.01 | locus YDR137W, strain rgp1, hits give low values 1.03 | locus YDR159W, strain sac3, hits give low values 0.902 | locus YDR195W, strain ref2 0.96 | locus YDR297W, strain sur2, hits give low values 1.01 | locus YDR334W, strain swr1, hits give low values 0.989 | locus YDR335W, strain msn5, hits give low values 1.01 | locus YDR392W, strain spt3, hits give low values 0.906 | locus YEL003W, strain gim4, hits give low values 0.995 | locus YEL037C, strain rad23, hits give low values 0.988 | locus YEL061C, strain CIN8 (second series), hits give low values 0.985 | locus YER015W, strain faa2, hits give low values 0.988 | locus YER016W, strain bim1, hits give low values 1.03 | locus YER111C, strain swi4, hits give low values 0.986 | locus YER155C, strain BEM2 (second series), hits give low values 0.875 | locus YFR010W, strain ubp6, hits give low values 0.998 | locus YGL167C, strain pmr1, hits give low values 1 | locus YGL173C, strain kem1, hits give low values 1 | locus YGL227W, strain vid30, hits give low values 1.03 | locus YGL240W, strain doc1, hits give low values 0.976 | locus YGL253W, strain hxk2, hits give low values 1.01 | locus YHR013C, strain ard1, hits give low values 1 | locus YHR027C, strain rpn1, hits give low values 1 | [1] 1.05 | [2] 1.04 | locus YHR142W, strain chs7, hits give low values 1.02 | locus YJL092W, strain hpr5, hits give low values 0.995 | locus YJL095W, strain BCK1 (second series), hits give low values 0.994 | [3] 1.01 | locus YJL115W, strain asf1, hits give low values 1 | locus YJL129C, strain trk1, hits give low values 1.01 | locus YJL154C, strain vps35, hits give low values 0.996 | locus YJL164C, strain tpk1, hits give low values 0.989 | locus YJL166W, strain qcr8, hits give low values 1 | locus YJL187C, strain SWE1, hits give low values 1 | [4] 1.01 | locus YKL160W, strain elf1, hits give low values 1 | locus YKR026C, strain gcn3, hits give low values 0.994 | locus YKR091W, strain srl3, hits give low values 0.993 | locus YLL001W, strain dnm1, hits give low values 0.953 | locus YLL026W, hits give low values 0.996 | locus YLL041C, strain sdh2, hits give low values 0.997 | locus YLR027C, strain aat2, hits give low values 1 | [5] 0.962 | locus YLR221C, strain rsa3, hits give low values 0.994 | locus YLR258W, strain gsy2, hits give low values 1.01 | locus YLR262C, strain YPT6 (second series), hits give low values 0.992 | locus YLR320W, strain mms22, hits give low values 0.955 | locus YLR342W, strain FKS1, hits give low values 1.01 | locus YLR357W, strain rsc2, hits give low values 0.942 | locus YLR370C, strain arc18, hits give low values 0.991 | locus YLR384C, strain iki3, hits give low values 1.02 | locus YML120C, strain ndi1, hits give low values 0.995 | locus YMR058W, strain fet3, hits give low values 0.991 | locus YMR125W, strain sto1, hits give low values 0.981 | locus YMR129W, hits give low values 0.992 | locus YMR205C, strain PFK2, hits give low values 0.99 | locus YMR231W, strain pep5, hits give low values 0.994 | locus YNL071W, strain lat1, hits give low values 0.999 | [6] 0.981 | locus YNL209W, strain ssb2, hits give low values 1.01 | locus YNL248C, strain rpa49, hits give low values 1.01 | locus YNL322C, strain KRE1 (second series), hits give low values 0.984 | locus YNR049C, strain mso1, hits give low values 0.991 | locus YOR001W, strain rrp6, hits give low values 0.973 | locus YOR070C, strain gyp1, hits give low values 1 | locus YOR080W, strain dia2, hits give low values 0.996 | locus YOR083W, strain WHI5, hits give low values 0.95 | locus YOR106W, strain vam3, hits give low values 1.01 | [7] 1.01 | locus YOR265W, strain rbl2, hits give low values 0.998 | locus YOR270C, strain vph1, hits give low values 1.04 | locus YOR290C, strain snf2, hits give low values 1.01 | locus YPL051W, strain arl3, hits give low values 1.01 | locus YPL078C, strain atp4, hits give low values 0.998 | locus YPL106C, strain sse1, hits give low values 1.01 | locus YPL240C, strain hsp82, hits give low values 1 | [8] 1.03

Cc1cc2nc3c(Cl)c(O)c4ccccc4c3nc2cc1C
inactive: locus YAR019C, strain CDC15, hits give low values 0.966 | locus YBL105C, strain PKC1, hits give low values 0.961 | locus YBR135W, strain CKS1, hits give low values 0.949 | locus YBR136W, strain MEC1, hits give low values 0.965 | locus YBR160W, strain CDC28, hits give low values 0.96 | locus YDL017W, strain CDC7, hits give low values 0.965 | locus YDL028C, strain MPS1, hits give low values 0.959 | locus YDL101C, strain DUN1, hits give low values 0.981 | locus YDL108W, strain KIN28, hits give low values 0.954 | locus YDL132W, strain cdc53, hits give low values 0.966 | locus YDL214C, strain PRR2, hits give low values 0.818 | locus YDR052C, strain DBF4, hits give low values 0.953 | locus YDR054C, strain cdc34, hits give low values 0.965 | locus YDR226W, strain ADK1, hits give low values 0.949 | locus YER123W, strain YCK3, hits give low values 0.766 | locus YER133W, strain GLC7, hits give low values 0.87 | locus YFL009W, strain cdc4, hits give low values 0.969 | locus YFL029C, strain CAK1, hits give low values 0.946 | locus YFR003C, strain YPI1, hits give low values 0.962 | locus YFR019W, strain FAB1, hits give low values 0.887 | locus YFR028C, strain CDC14, hits give low values 0.958 | locus YGR040W, strain KSS1, hits give low values 0.724 | locus YGR052W, strain FMP48, hits give low values 0.722 | locus YGR092W, strain DBF2, hits give low values 0.487 | [2] 0.805 | locus YHR082C, strain KSP1, hits give low values 0.737 | locus YHR205W, strain SCH9, hits give low values 0.666 | locus YIL147C, strain SLN1, hits give low values 0.958 | [3] 0.749 | locus YJL128C, strain PBS2, hits give low values 0.944 | locus YJL157C, strain FAR1, hits give low values 0.778 | locus YJR016C, strain ILV3, hits give low values 0.955 | locus YJR066W, strain TOR1 (second series), hits give low values 0.64 | [4] 0.559 | locus YKL067W, strain YNK1, hits give low values 0.786 | locus YKL101W, strain HSL1, hits give low values 0.829 | locus YKL193C, strain SDS22, hits give low values 0.972 | locus YKL203C, strain TOR2, hits give low values 0.766 | [5] 0.877 | locus YLR403W, strain SFP1, hits give low values 0.663 | locus YML070W, strain DAK1, hits give low values 0.852 | locus YMR001C, strain CDC5, hits give low values 0.959 | locus YMR277W, strain FCP1, hits give low values 0.961 | locus YNL006W, strain LST8, hits give low values 0.974 | locus YNL161W, strain CBK1, hits give low values 0.971 | [6] 0.739 | locus YNL207W, strain RIO2, hits give low values 0.961 | locus YNL222W, strain SSU72, hits give low values 0.955 | locus YOL078W, strain AVO1, hits give low values 0.962 | locus YOL136C, strain PFK27, hits give low values 0.838 | locus YOR119C, strain RIO1, hits give low values 0.831 | [7] 0.829 | locus YOR329C, strain SCD5, hits give low values 0.97 | locus YPL153C, strain RAD53, hits give low values 0.68 | locus YPL209C, strain IPL1, hits give low values 0.976 | [8] 0.869 | locus YPR025C, strain CCL1, hits give low values 0.957 | locus YPR106W, strain ISR1, hits give low values 1.01 | locus YPR111W, strain DBF20, hits give low values 0.976 | strain NNK1, hits give low values 0.966 | strain TSCII, hits give low values 0.963
active: locus YDR477W, strain SNF1, hits give low values 0.634 | [1] 0.55 | locus YKL048C, strain ELM1, hits give low values 0.737 | locus YLR133W, strain CKI1, hits give low values 0.679 | locus YMR205C, strain PFK2 (second series), hits give low values 0.726 | locus YNL020C, strain ARK1, hits give low values 0.617 | locus YOR061W, strain CKA2, hits give low values 0.43 | locus YPL031C, strain PHO85, hits give low values 0.643 | locus YPL204W, strain HRR25, hits give low values 0.646

Reference: PubChem BioAssay AID1159580 (chemical genetic matrix, 2015)
